High-throughput results (PubChem BioAssay)
IEC-6 cytotox: IEC-6 cytotoxicity, counter-screen for KLF5 inhibitors | luminescence viability | hit rate 0.78% among 290,000 | AID 1825 | inhibition, % at 5 µM; in the data active = inhibition above about 22%
KLF5 inh: suppresses KLF5 promoter-driven expression. hit rate 0.23% among 290,000. DLD-1 KLF5 promoter-luciferase reporter, luminescence. inhibition, % at 5 µM;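 active = inhibition above a per-plate limit of that plate's mean compound inhibition plus 3 SD, cut at about 60% in these data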;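 note: higher means less KLF5 promoter-driven luciferase light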
Ba/F3 V617F tox: reduce viability of Ba/F3 cells dependent on JAK2V617F; Ba/F3 EpoR-JAK2V617F viability, ATP luminescence; inhibition, % at 5.6 µM; hit rate 1.1% among 220,000;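 active = inhibition above the campaign mean plus 3 SD over all tested compounds, cut at about 24% in these data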;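 note: cytokine-independent growth of Ba/F3 cells driven by EpoR plus mutant JAK2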
BaF3 parental: parental Ba/F3 viability inhibition as JAK2V617F counter-screen; CellTiter-Glo ATP luminescence; inhibition, % at 5.6 µM; hit rate 1.1% among 220,000;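 active = inhibition above a per-campaign cutoff, the mean inhibition of all tested compounds plus 3 SD, cut at about 27% in these data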
aSyn UTR inh: 5' untranslated region of α-synuclein, MLPCN primary screen; alpha-synuclein 5'UTR reporter, inhibitor activity; inhibition, % (tested at 7.5 µM); hit rate 0.82% among 300,000; AID 1813; in the data active = inhibition above about 60%;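 note: H4 neuroglioblastoma cells stably carrying SNCA 5'UTR luciferase fusion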
APP 5UTR inh: APP translation inhibition | SH-SY5Y APP 5'UTR-luciferase reporter, luminescence | inhibition, % at 2 µM | hit rate 0.82% among 190,000 | AID 1285;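 active = inhibition above a set limit, derived from the sample mean plus 3 SD, cut at about 45% in these data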
Large screens that a line does not name were inactive. Only some compounds are listed: those with a hit (about 2.2% of all), similar ones and a draw of the others.

CCC(=O)NC(c1ccco1)c1cc(Cl)c2cccnc2c1O (configuration not stated)	aSyn UTR inh 100
CCOC(=O)c1c(-c2ccc(OC)cc2)oc2cc(Br)c(O)cc12	none (no result: Ba/F3 V617F tox, BaF3 parental, APP 5UTR inh)
CC(=O)n1cc(N(C(=O)CCl)c2ccc(C)cc2)c2ccccc21	IEC-6 cytotox 23.4, Ba/F3 V617F tox 98.8, BaF3 parental 28.3, aSyn UTR inh 88.8 (no result: APP 5UTR inh)
CCOC(=O)c1c(C)nc2ccc(C)cn12	none
CCOc1ccc(N/C(SCc2cccc([N+](=O)[O-])c2)=C(/C#N)C(N)=O)cc1	none
O=C(/C=C/c1cccc(OCc2ccccc2)c1)c1cccnc1	APP 5UTR inh 87
CCCNC(=O)CCn1nc(-c2ccc(C)cc2)c2ccccc2c1=O	none (no result: Ba/F3 V617F tox, BaF3 parental, APP 5UTR inh)
CC(=O)c1c(C)oc2ccc(N(C(C)=O)S(=O)(=O)c3cccc4cccnc34)cc12	Ba/F3 V617F tox 27, BaF3 parental 37 (no result: APP 5UTR inh)
Cc1ccc2[nH]c(C)c(CCNC(=O)c3c(N)no[n+]3[O-])c2c1	none
COc1cc(C(=O)NC(=S)N(CCc2ccccc2)CCc2ccccc2)cc(OC)c1OC	aSyn UTR inh 69
O=C(CCC(=O)OCc1ccc(Br)cc1)Nc1ccccc1	none
Nc1nc(Nc2ccccc2)nc(N2CCOCC2)c1[N+](=O)[O-]	APP 5UTR inh 58
O=c1[nH][nH]cc1C=Nc1ccc(Cl)cc1Cl	APP 5UTR inh 64
CCCCCc1ccc(OCCOCCn2c[n+](C)c3ccccc32)c(CCCCC)c1	Ba/F3 V617F tox 101, BaF3 parental 82
CCN1CCN(CCCNC(=O)CNC(=O)c2nn(-c3ccc(OC)cc3OC)c(=O)c3ccccc23)CC1	none (no result: Ba/F3 V617F tox, BaF3 parental, APP 5UTR inh)
CN1/C(=C\C=C2/SC(=S)NC2=O)C(C)(C)c2ccccc21	Ba/F3 V617F tox 65, BaF3 parental 81
COc1ccc(C(=O)CSc2ncnc3nc[nH]c23)cc1	none (no result: APP 5UTR inh)
O=C(NC1CCN(Cc2ccc3ccccc3c2)CC1)c1ccccc1	none (no result: Ba/F3 V617F tox, BaF3 parental, APP 5UTR inh)
COc1ccc(-n2c(=O)c(CCC(=O)N3CCN(c4ccccc4O)CC3)nc3ccccc32)cc1	none (no result: IEC-6 cytotox, KLF5 inh, Ba/F3 V617F tox, BaF3 parental, APP 5UTR inh)
CCN(CC(=O)Nc1ccc(OC)cc1)C(=O)c1ccc([N+](=O)[O-])cc1	none
CCC(C)Nc1nc(N)c([N+](=O)[O-])c(Nc2cc(OC)ccc2OC)n1 (configuration not stated)	aSyn UTR inh 97 (no result: APP 5UTR inh)
COc1ccc(C(=O)N2CCc3ccc(NC(=O)c4ccccn4)cc3C2)cc1F	none (no result: Ba/F3 V617F tox, BaF3 parental, APP 5UTR inh)
CC(NC(=O)c1ccc(N2CCCC2)c([N+](=O)[O-])c1)c1ccc(S(N)(=O)=O)cc1 (configuration not stated)	none (no result: Ba/F3 V617F tox, BaF3 parental, APP 5UTR inh)
COCC1CCCCN1C(=O)c1cccc(OC2CCN(S(C)(=O)=O)CC2)c1 (configuration not stated)	none (no result: Ba/F3 V617F tox, BaF3 parental, APP 5UTR inh)
CCC(C)NCC(=O)Nc1cc(S(=O)(=O)N(CC)c2ccccc2)ccc1Cl (configuration not stated)	BaF3 parental 46
CCCCn1c(SCC(=O)NC2CCCC2)nc2ccccc2c1=O	none (no result: IEC-6 cytotox, KLF5 inh, Ba/F3 V617F tox, BaF3 parental, APP 5UTR inh)
CCn1c(C)nc2cc(C(=O)N/N=C(\C)c3ccc(OC)cc3O)ccc21	aSyn UTR inh 84
CNC(=O)C(Sc1ccccc1)c1ccccc1 (configuration not stated)	APP 5UTR inh 49
CCCc1cc(=O)oc2cc(OCC(=O)NCCc3ccc(S(N)(=O)=O)cc3)ccc12	none (no result: Ba/F3 V617F tox, BaF3 parental, APP 5UTR inh)
Cc1ccccc1CSc1nc2[nH]ncc2c(=O)[nH]1	none
Cc1ccc(/C=C2\CCC3=C2OC(N)=C(C#N)C3c2ccc(C)cc2)cc1 (configuration not stated)	APP 5UTR inh 47
CCOC(=O)Cc1csc(NC(=O)c2cc3c(s2)CCCC3)n1	none
CCOC(=O)c1sc(NC(=O)Nc2cccc(Cl)c2)cc1C	BaF3 parental 43
N#CC1=C(N)N2C(=C(C#N)C13CCCC3)Nc1ccccc12	none
Oc1ccc(N=Nc2ccc(Br)cc2)c(O)c1	IEC-6 cytotox 28.8 (no result: APP 5UTR inh)
Cc1ccccc1SCC(=O)NNC(=O)c1ccccc1O	none (no result: Ba/F3 V617F tox, BaF3 parental, APP 5UTR inh)
CCC(=O)N1CCc2cc(S(=O)(=O)CCC(=O)Nc3ccc(CC)cc3)ccc21	BaF3 parental 93
CCOC(=O)c1c(C)[nH]c(-c2csc(N)n2)c1C	APP 5UTR inh 73 (no result: aSyn UTR inh)
COc1ccc2c(c1)C=C(CN1CCC(CO)(CCc3ccccc3)CC1)CO2	none
COc1cc2c(OC(C)=O)c3c(c(-c4ccc5c(c4)OCO5)c2cc1OC)C(=O)OC3	aSyn UTR inh 113
Cc1ccc(NC(=O)CSC(C)c2nc3ccccc3c(=O)[nH]2)cc1 (configuration not stated)	none (no result: Ba/F3 V617F tox, BaF3 parental, APP 5UTR inh)
Cc1ccc(N=Nc2c(N)nn(-c3ccccc3)c2N)cc1	IEC-6 cytotox 25, Ba/F3 V617F tox 47, BaF3 parental 35
O=C(NCCCCCCNC(=O)N1CCCCCC1)N1CCCCCC1	Ba/F3 V617F tox 49.8, BaF3 parental 55.2
COC(=O)CCC(=O)c1oc2ccc(OC)cc2c1N	APP 5UTR inh 64
CCOc1ccc(/C=N/NC(=O)c2[nH]c3ccc(C)cc3c2C)cc1	none (no result: Ba/F3 V617F tox, BaF3 parental, APP 5UTR inh)
